Seven molecules from PubChem BioAssay (NCATS) can be followed below.

Test [1] has as its target Androgen receptor (Homo sapiens) (UniProt P10275). The test is described as follows: qHTS assay for small molecule antagonists of androgen receptor signaling (AID 588516; active means well fitted curve in the direction sought with a large enough effect in the signal ratio, with a control signal flat, not every such curve was filed as active; the % refers to the signal ratio; further: on the % scale 0 is the no-effect control and ±100 the full control effect). In short, it runs like this: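 Antagonist mode: inhibition of R1881-stimulated (10 nM final) bla reporter in GeneBLAzer AR HEK 293 cells, 16 h at 37C, compounds titrated. IC50 and efficacy from Hill-equation fits of 405/460–530 nm FRET ratios.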
On the technique in general: In qHTS, concentration-response curves come from the screen itself.

Test [2] has as its target Glucocorticoid receptor (Homo sapiens) (UniProt P04150). The test can be described thus: qHTS assay for small molecule agonists of glucocorticoid receptor signaling (AID 588532; active means well fitted curve in the direction sought with a large enough effect in the signal ratio, with a control signal flat; the % refers to the signal ratio;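 further: 100% = dexamethasone at 0.1 µM and 0% = DMSO only wells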). To be noted: HeLa MMTV-bla, beta-lactamase ratio, agonist, 18 h; stronger effect = higher value; percent of dexamethasone control, DMSO zero. The gist of the method:
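HeLa GRE-bla reporter cells; 18 h compound exposure at 37 C; 2 h CCF4 loading at room temperature; fluorescence at 460 and 530 nm; EC50 by Hill equation.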

For test [3] the target is unchanged. The test is described as follows: qHTS assay for small molecule antagonists of glucocorticoid receptor signaling (AID 588533; active means well fitted inhibition curve with a large enough effect in the signal ratio, with a control signal flat, not every such curve was filed as active; the % refers to the signal ratio; further: on the % scale 0 is the no-effect control and ±100 the full control effect). The gist of the method:
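Antagonist-mode qHTS: compound titrations added to GRE-bla HeLa cells, then dexamethasone 2 nM final; 18 h, 37 C. CCF4 FRET fluorescence normalized to dexamethasone and DMSO; IC50 from Hill fit.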

A short description of test [4]: qHTS assay for small molecule antagonists of peroxisome proliferator-activated receptor delta signaling (AID 588535; active means well fitted inhibition curve with a large enough effect in the signal ratio, with a control signal flat, not every such curve was filed as active; the % refers to the signal ratio;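 on max response: cells co-treated with a PPAR-delta agonist as stimulator during compound exposure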). To be noted: HEK293T PPARd-UAS-bla, beta-lactamase FRET ratio, 18 h; 460 nm channel. The gist of the method:
(§1)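 Antagonist-mode beta-lactamase reporter (GeneBLAzer PPAR-delta-UAS-bla) in HEK293T cells, 2% charcoal/dextran FBS, 4000 cells/well. Compound titrations, 18 h at 37 C; CCF4 ratio read, IC50 and efficacy from Hill fits.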

For test [5], the target named is Peroxisome proliferator-activated receptor delta (Homo sapiens) (UniProt Q03181). The description is as above. The gist of the method:
as §1

In test [6] the target is Peroxisome proliferator-activated receptor gamma (Homo sapiens) (UniProt P37231). The test can be described thus: qHTS assay for small molecule agonists of peroxisome proliferator-activated receptor gamma signaling (AID 588536; active means well fitted curve in the direction sought with a large enough effect in the signal ratio, with a control signal flat, not every such curve was filed as active; the % refers to the signal ratio;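 further: 0% = DMSO basal wells and 100% = rosiglitazone at 2 µM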). The gist of the method: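 Ratiometric blue/green fluorescence (405 nm excitation; 460 and 530 nm emission) from CCF4-loaded HEK293 reporter cells serves as signal. Exposure to test compounds lasts 16 h at 37 C in medium containing 1% charcoal/dextran-treated serum.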

The target of test [7] is Vitamin D3 receptor (Homo sapiens) (UniProt P11473). The test can be described thus: qHTS assay for small molecule antagonists of vitamin D receptor signaling (AID 588541).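 Further: receptor activated by calcitriol during compound treatment; series mostly up to about 77 µM; on the % scale 0 is the no-effect control and ±100 the full control effect.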 In short, it runs like this: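 VDR-UAS-bla HEK293T cells in 2% charcoal-stripped FBS were stimulated with 1-alpha,25-dihydroxyvitamin D3 (3 nM final) plus compound for 16 h at 37 C. The beta-lactamase CCF4 readout was normalized to 50 nM agonist and DMSO, and Hill fits gave IC50.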

Test [8] shares this target. The test is described as follows: qHTS assay for small molecule agonists of vitamin D receptor signaling (AID 588543).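 Further: 0% = DMSO basal and 100% = reference agonist control.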 In short, it runs like this:
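Agonist-mode beta-lactamase reporter: HEK293T VDR-UAS-bla cells in charcoal-stripped 2% FBS, compound series 16 h 37 C, CCF4 2 h RT. EC50 from Hill fit, scaled against DMSO and 50 nM calcitriol control.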

A short description of test [9]: qHTS assay for small molecule agonists of retinoid X receptor alpha signaling (AID 588544).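 On activation: 0% = DMSO basal wells and 100% = reference agonist.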 To be noted: HEK293T RXRa-UAS-bla, beta-lactamase reporter, 18 h; 530 nm emission.
In test [10] the target is Retinoic acid receptor RXR-alpha (Homo sapiens) (UniProt P19793). Described as above.
Test [11] addresses Thyroid hormone receptor beta (Homo sapiens) (UniProt P10828). The test can be described thus: qHTS assay for small molecule agonists of thyroid hormone receptor beta signaling (AID 588545).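 Further: 0% = DMSO only and 100% = 10 nM T3.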 In short, it runs like this:
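Stimulation of a TR-driven beta-lactamase reporter was quantified in GripTite HEK 293 cells. Compound series ran for 18 hrs; curves were normalized to T3 and DMSO controls and fitted to yield EC50.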

Test [12] in a line: qHTS assay for small molecule antagonists of retinoid X receptor alpha signaling (AID 588546; active means well fitted inhibition curve with a large enough effect in the signal ratio, with a control signal flat, not every such curve was filed as active; the % refers to the signal ratio;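 further: cells stimulated with 9-cis-retinoic acid as agonist; on the % scale 0 is the no-effect control and ±100 the full control effect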). The conditions noted are these: HEK293T RXRa-UAS-bla, beta-lactamase ratio, antagonist mode; measured here: W530 green channel, cytotoxicity proxy. The gist of the method:
(§2)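 Beta-lactamase reporter inhibition, read as CCF4 fluorescence ratio (ex 405, em 460/530 nm) after 2 h at RT. HEK293T UAS-bla cells, 2500/well, were stimulated with 9-cis-RA at 500 or 100 nM final alongside test compound for 18 h at 37 C.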

Test [13] has as its target Retinoic acid receptor RXR-alpha (Homo sapiens) (UniProt P19793). The test is described as above. To be noted: HEK293T RXRa-UAS-bla, beta-lactamase ratio, antagonist mode. The gist of the method: as §2
Test [14] concerns the target Thyroid hormone receptor beta (Homo sapiens) (UniProt P10828). The test is described as follows: qHTS assay for small molecule antagonists of thyroid hormone receptor beta signaling (AID 588547; active means well fitted inhibition curve with a large enough effect in the signal ratio, with a control signal flat, not every such curve was filed as active; the % refers to the signal ratio). To be noted: TR-UAS-bla HEK293, beta-lactamase ratio, antagonist mode, 18 h. In short, it runs like this: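 TR-UAS-bla GripTite HEK293 cells in 2% charcoal/dextran FBS medium; compounds 0.59 nM to 92 uM with T3 at 0.4nM final, 18 h at 37 C. Beta-lactamase read by CCF4 fluorescence (460/530 nm); Hill fits gave IC50 and efficacy.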

A short description of test [15]: qHTS assay for small molecule agonists of the antioxidant response element (ARE) signaling pathway (AID 651741; active means well fitted activation curve with a large enough effect in the signal ratio; the % refers to the signal ratio; further: % of control where 0% means no effect). In short, it runs like this: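 CellSensor ARE-bla HepG2 cells (2,000/well) carrying ARE-driven beta-lactamase, exposed 16 h at 37 C. LiveBLAzer B/G FRET substrate added for 2 h at room temperature; fluorescence intensity read.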
Test [16] can be described thus: qHTS assay for small molecule activators of the p53 signaling pathway (AID 651743; active means well fitted activation curve with a large enough effect in the signal ratio, not every such curve was filed as active; the % refers to the signal ratio; further: series mostly up to about 92 µM; % of control where 0% means no effect). The conditions noted are these: HCT-116 p53RE-bla, beta-lactamase FRET ratio, 16 h; stronger effect = higher value. In short, it runs like this:
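p53RE-bla HCT-116 cells carrying a beta-lactamase reporter under p53 response elements were exposed to compounds for 16 hours at 37 C. Reporter activity read as fluorescence after 2 hours at room temperature with LiveBLAzer B/G FRET substrate.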

For test [17], the target named is Bile acid receptor (Homo sapiens) (UniProt Q96RI1). The test can be described thus: qHTS assay for small molecule antagonists of farnesoid X receptor signaling (AID 588526). Further: on the % scale 0 is the no-effect control and ±100 the full control effect. In short, it runs like this:
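Antagonist mode: titrated compounds tested against chenodeoxycholic acid stimulation (normalized to 50 uM CDCA and DMSO) in GeneBLAzer HEK293T cells for 16 h. Beta-lactamase read by CCF4 fluorescence; IC50 from Hill fits.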

Test [18] has as its target Voltage-gated inwardly rectifying potassium channel KCNH2 (Homo sapiens) (UniProt Q12809). The test can be described thus: qHTS Assay for Small Molecule Inhibitors of the Human hERG Channel Activity (AID 588834; active means well fitted inhibition curve with a large enough effect;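 further: top concentration of the series differs between compounds; on the % scale 0 is the no-effect control and ±100 the full control effect; lower thallium flux fluorescence means stronger hERG block; nearly all actives have a fitted effect of over 50% in size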). In short, it runs like this: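 Kinetic FDSS fluorescence; U2OS + hERG BacMam (~100 virus particles/cell); FluxOR Tl+ flux; ~10 min cpd; AC50 (Hill).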
Test [19] in a line: qHTS assay for small molecule activators of the nuclear factor-kappa B (NF-kB) signaling pathway (AID 651749; active means well fitted activation curve with a large enough effect in the signal ratio; the % refers to the signal ratio; further: series mostly up to about 77 µM; % of control where 0% means no effect). The conditions noted are these: NF-kB-bla ME-180 cells, beta-lactamase FRET ratio, 16 h; stronger effect = higher value. The gist of the method: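 NF-kB-bla ME-180 cells carrying a beta-lactamase reporter under an NF-kB response element, 2,000 cells/well, exposed to compound for 16 hr at 37C; FRET-based beta-lactamase fluorescence read-out of pathway activation.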

For test [20], the target named is Peroxisome proliferator-activated receptor gamma (Homo sapiens) (UniProt P37231). The test can be described thus: qHTS assay for small molecule antagonists of peroxisome proliferator-activated receptor gamma signaling (AID 588537; active means well fitted inhibition curve with a large enough effect in the signal ratio, with a control signal flat, not every such curve was filed as active; the % refers to the signal ratio;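 further: reporter cells co-stimulated with 50 nM rosiglitazone agonist during compound treatment; % of control where 0% means no effect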). The gist of the method:
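PPARγ-UAS-bla HEK293 cells (3000/well) in 1% charcoal/dextran-stripped FBS are treated with compound, then stimulated with 50 nM rosiglitazone for 16 h at 37 °C. Read-out is CCF4 β-lactamase fluorescence after 2 h at RT. IC50 comes from Hill fits normalised to rosiglitazone and DMSO.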

Inconclusive results are not listed. The source made the active and inactive calls. Unless noted, the call rests on the fitted dose curve.

Vitamin D3 receptor (Homo sapiens), sequence (P11473 whole entry, looked up): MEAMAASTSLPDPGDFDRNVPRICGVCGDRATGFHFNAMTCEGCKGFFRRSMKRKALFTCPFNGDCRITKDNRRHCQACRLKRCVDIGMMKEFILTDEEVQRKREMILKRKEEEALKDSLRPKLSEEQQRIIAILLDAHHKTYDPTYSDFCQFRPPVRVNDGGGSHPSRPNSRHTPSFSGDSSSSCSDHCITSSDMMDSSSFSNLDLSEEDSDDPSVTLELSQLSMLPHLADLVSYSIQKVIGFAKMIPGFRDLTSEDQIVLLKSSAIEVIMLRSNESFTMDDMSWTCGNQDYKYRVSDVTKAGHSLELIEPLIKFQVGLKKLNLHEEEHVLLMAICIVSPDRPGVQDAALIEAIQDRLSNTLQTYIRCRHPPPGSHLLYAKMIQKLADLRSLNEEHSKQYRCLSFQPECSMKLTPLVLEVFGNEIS
Thyroid hormone receptor beta (Homo sapiens), sequence (P10828 whole entry, looked up): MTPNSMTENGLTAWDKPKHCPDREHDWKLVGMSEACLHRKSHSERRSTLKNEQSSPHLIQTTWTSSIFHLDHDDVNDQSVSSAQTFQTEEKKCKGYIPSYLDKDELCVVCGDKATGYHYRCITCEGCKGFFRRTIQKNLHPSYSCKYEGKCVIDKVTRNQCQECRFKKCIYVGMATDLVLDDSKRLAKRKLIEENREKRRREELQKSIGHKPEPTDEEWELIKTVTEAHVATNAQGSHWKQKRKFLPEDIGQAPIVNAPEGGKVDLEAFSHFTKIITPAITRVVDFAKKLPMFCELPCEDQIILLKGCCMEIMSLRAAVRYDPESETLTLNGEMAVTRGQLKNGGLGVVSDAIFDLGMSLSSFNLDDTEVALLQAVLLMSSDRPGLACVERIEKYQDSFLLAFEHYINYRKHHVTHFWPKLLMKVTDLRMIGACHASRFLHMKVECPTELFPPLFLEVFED
Bile acid receptor (Homo sapiens), sequence (Q96RI1 whole entry, looked up): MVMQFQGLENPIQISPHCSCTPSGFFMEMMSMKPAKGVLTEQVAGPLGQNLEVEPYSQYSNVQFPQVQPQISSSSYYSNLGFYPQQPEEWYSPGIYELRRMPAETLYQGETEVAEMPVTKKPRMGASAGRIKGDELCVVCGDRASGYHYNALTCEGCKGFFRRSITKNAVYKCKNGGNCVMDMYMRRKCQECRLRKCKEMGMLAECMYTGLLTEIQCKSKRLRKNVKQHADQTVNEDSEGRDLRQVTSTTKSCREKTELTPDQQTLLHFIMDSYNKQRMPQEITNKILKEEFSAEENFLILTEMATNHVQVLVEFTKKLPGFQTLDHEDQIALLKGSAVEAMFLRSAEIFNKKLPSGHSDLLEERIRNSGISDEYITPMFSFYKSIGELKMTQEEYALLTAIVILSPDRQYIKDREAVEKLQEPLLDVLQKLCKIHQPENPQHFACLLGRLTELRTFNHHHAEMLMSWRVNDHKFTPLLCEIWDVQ
Peroxisome proliferator-activated receptor delta (Homo sapiens), sequence (Q03181 whole entry, looked up): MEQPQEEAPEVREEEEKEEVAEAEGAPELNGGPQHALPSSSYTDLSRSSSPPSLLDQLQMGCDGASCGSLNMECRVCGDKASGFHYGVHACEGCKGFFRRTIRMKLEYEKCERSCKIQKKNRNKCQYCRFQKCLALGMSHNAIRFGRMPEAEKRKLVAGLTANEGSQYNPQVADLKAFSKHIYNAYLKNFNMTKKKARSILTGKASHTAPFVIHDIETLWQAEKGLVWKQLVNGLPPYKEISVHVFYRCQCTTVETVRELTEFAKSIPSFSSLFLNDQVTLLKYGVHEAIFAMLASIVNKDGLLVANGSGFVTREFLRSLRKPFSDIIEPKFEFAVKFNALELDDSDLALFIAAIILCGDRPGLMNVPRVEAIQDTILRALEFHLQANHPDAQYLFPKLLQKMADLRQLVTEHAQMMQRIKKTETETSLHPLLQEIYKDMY
Glucocorticoid receptor (Homo sapiens), sequence (P04150 whole entry, looked up): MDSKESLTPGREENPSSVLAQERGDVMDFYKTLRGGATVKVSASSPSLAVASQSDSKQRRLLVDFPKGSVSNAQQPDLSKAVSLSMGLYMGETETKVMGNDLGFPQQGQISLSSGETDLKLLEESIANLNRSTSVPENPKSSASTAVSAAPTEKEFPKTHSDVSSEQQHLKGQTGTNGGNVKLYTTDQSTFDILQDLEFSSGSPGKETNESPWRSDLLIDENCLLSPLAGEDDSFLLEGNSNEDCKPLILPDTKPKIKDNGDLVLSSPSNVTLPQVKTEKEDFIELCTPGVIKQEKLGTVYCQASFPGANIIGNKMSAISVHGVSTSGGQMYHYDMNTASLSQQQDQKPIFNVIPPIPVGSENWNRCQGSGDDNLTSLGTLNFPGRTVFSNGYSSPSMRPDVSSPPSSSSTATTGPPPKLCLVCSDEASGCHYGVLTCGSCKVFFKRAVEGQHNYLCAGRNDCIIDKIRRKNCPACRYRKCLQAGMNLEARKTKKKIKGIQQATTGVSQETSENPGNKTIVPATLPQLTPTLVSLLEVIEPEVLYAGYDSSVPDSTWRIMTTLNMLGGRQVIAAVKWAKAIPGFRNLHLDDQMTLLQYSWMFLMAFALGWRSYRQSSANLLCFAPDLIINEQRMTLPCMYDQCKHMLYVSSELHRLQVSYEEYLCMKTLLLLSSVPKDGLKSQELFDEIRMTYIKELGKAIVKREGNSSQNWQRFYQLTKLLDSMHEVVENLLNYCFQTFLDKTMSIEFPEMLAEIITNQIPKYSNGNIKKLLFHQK
Retinoic acid receptor RXR-alpha (Homo sapiens), sequence (P19793 whole entry, looked up): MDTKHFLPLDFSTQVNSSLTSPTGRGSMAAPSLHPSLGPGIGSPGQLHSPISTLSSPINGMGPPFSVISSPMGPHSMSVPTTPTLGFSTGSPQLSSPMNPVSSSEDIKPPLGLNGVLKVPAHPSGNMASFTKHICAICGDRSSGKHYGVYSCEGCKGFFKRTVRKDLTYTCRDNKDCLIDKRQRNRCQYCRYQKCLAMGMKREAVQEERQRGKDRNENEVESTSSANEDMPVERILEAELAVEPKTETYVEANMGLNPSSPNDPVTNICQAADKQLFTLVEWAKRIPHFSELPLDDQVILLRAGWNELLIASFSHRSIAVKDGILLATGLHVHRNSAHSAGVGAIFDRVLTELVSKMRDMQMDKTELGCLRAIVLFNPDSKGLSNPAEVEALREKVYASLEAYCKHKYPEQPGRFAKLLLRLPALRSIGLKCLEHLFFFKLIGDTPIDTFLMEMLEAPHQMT
Voltage-gated inwardly rectifying potassium channel KCNH2 (Homo sapiens), sequence (Q12809 whole entry, looked up): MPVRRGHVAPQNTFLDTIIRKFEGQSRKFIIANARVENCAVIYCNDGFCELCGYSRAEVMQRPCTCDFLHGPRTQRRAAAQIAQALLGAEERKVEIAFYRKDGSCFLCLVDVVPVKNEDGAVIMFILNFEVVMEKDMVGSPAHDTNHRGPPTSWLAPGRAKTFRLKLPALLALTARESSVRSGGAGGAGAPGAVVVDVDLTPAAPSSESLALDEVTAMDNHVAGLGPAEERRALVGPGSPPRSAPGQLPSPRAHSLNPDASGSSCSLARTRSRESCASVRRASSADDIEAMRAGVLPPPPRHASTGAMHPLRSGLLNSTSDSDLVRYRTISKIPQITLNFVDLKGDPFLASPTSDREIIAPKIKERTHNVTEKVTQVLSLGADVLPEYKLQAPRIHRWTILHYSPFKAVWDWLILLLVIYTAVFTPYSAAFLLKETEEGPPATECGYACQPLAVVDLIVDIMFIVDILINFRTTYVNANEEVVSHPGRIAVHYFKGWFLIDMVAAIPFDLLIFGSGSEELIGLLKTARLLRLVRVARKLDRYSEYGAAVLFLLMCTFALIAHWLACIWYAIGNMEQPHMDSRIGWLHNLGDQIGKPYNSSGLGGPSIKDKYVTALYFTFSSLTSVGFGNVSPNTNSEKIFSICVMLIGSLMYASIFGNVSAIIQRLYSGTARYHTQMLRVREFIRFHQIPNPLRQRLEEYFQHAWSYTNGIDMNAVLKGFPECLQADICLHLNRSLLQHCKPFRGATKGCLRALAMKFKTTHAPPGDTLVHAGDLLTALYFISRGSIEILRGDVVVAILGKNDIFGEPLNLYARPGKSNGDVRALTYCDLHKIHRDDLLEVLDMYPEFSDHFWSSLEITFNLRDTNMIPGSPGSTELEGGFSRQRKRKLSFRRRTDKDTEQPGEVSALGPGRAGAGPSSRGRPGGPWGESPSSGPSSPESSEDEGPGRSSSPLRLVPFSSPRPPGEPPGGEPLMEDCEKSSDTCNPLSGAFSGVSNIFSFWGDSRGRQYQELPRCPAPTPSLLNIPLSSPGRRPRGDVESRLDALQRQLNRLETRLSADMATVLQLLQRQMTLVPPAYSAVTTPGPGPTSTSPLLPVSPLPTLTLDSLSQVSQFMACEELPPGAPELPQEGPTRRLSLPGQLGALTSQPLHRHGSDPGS
Peroxisome proliferator-activated receptor gamma (Homo sapiens), sequence (P37231 whole entry, looked up): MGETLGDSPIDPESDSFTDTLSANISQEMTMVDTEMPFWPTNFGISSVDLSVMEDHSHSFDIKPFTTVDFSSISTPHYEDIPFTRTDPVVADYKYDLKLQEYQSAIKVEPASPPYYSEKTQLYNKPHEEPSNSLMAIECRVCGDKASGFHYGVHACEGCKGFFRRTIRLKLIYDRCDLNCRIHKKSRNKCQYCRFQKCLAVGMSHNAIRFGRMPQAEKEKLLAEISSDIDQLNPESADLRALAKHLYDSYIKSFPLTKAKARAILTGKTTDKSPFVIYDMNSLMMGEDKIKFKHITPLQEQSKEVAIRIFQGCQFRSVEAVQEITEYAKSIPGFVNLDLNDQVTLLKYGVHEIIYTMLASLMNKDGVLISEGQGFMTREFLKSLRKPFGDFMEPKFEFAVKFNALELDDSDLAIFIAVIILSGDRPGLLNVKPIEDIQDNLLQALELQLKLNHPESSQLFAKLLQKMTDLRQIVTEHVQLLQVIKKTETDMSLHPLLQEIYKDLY

For `Nc1cc(S(=O)(=O)O)ccc1O`, the outcome in test [1], in [3], in [6], in test [7], in [8] and in test [10] was inactive. The outcome in [11] was inactive. Moreover, the activation is -0.152% (inactive) in [2] and -1.55% (inactive) in test [16]. Further, the max response in [4] is 15.9%; in test [9], 6.72%; in test [12] it was 0.685%; in test [13] it was 10% (inactive). The Potency result in test [5] and in test [15] was “inactive” in each case. The activity change % (negative = inhibition) in test [14] was 6.95% (inactive).
`FC(F)(F)c1cccc(Cl)c1`: the outcome in test [1], in test [17], in [3], in test [10] and in test [11] was inactive. Besides, the activation in test [2] is -8.16% (inactive); in [16], -1.63% (inactive). Moreover, the values for the max response in [9], in [12] and in test [13] were -1.24%, 3.78% and 6.29% (inactive), respectively. Also, the activity change % (negative = inhibition) in [14] was -4.74% (inactive). The Potency result in test [18] and in test [15] was “inactive” throughout.
In the case of `COc1cccc2sc(N)nc12`, the outcome in test [1], in test [17], in [6], in test [7], in [8] and in [10] was inactive. In addition, the result in [11] was inactive. Also, the max response in [4] is -34.4%; in test [9] it was 2.8%; in [12], -11.1%; in test [13], -10.9% (inactive). The Potency entry in test [5], in [18] and in test [15] was “inactive” in each case. Besides, the activity change % (negative = inhibition) in test [14] is -20.5% (inactive). Further, in test [19], the activation was 0.198% (inactive).
Consider `CCOc1cc(OCC)c(C(C)=O)cc1OCC`, for which the molecule was called inactive in [1], in test [3], in test [6], in [20], in test [7] and in [10]. For the same molecule, the outcome in [11] was inactive. Also, the activation in test [2] was -0.956% (inactive); in test [16], -3.93% (inactive); in test [19], 2.04% (inactive). For the same molecule, the results for the max response in [9], in test [12] and in test [13] were 4.48%, 1.94% and 7.64% (inactive), respectively. Further, the activity change % (negative = inhibition) in [14] was -7.72% (inactive). The Potency entry in test [18] was “inactive”.
`Cc1ccc(C#N)cc1`: the result in [17], in test [3], in test [6], in test [20], in test [7] and in [8] was inactive. For the same molecule, the molecule was called inactive in [10] and in test [11]. The results for the activation in test [2] and in test [19] were -8.98% (inactive) and 0.0681% (inactive), respectively. In addition, the max response in test [4] was -7.41%; in test [9] it was 3.27%; in test [12], -3.82%; in test [13], 0.597% (inactive). For the same molecule, the Potency result in [5] and in test [18] was “inactive” throughout. Further, the activity change % (negative = inhibition) in [14] was 4.16% (inactive).
For `Nc1ccc(Cl)cc1[N+](=O)[O-]`, the call in test [1], in test [3], in test [6], in test [20], in test [7] and in test [8] was inactive. The result in test [10] was inactive. Moreover, the activation is -4.92% (inactive) in test [2], -3.6% (inactive) in [16] and -1.3% (inactive) in test [19]. Also, the max response in test [4] is 66.3%; in [9] it was -5.09%; in test [12], -5.59%; in test [13] it was -5.85% (inactive). Also, the Potency result in [5] and in test [18] was “inactive” each time. Besides, the activity change % (negative = inhibition) in test [14] was 1.54% (inactive).
Take `CC(=O)CC(C)C`: the outcome in [1], in test [3], in test [6], in [7], in test [8] and in test [10] was inactive. Besides, the result in [11] was inactive. Further, the activation was 21.2% (inactive) in [2], -2.45% (inactive) in test [16] and 0.24% (inactive) in [19]. For the same molecule, the max response in test [4] was 19.2%; in test [9] it was -6.71%; in test [12], -1.65%; in test [13], 12.3% (inactive). The Potency result in test [5] and in [15] was “inactive” throughout. Further, the activity change % (negative = inhibition) in test [14] was -3.32% (inactive).
